According to PubChem BioAssay AID493201 (National Center for Advancing Translational Sciences (NCATS), 2011):
Results filed as inconclusive are left out. Entries that show only a call come without a potency. The source made the active and inactive calls. Calls come from the whole dose curve; as a rule, active = well fitted activation curve with a large enough effect; inconclusive = small, poorly fitted or top-dose-only effect; inactive = no such curve, though single readings can be large or run the other way.

Experiment: qHTS Assay for Identifying a Potential Treatment of Ataxia-Telangiectasia: Secondary assay (no NCS) hit validation;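 note: phosphorylated KAP1 signal as a proxy for ATM-like kinase activity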
Details: A-T patient fibroblasts, AlphaLISA, no DNA damage added, 90 min; series mostly up to 76.9 µM
Outline: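 Without NCS-induced DNA breaks, ATM-like activity scored as phospho-KAP1 AlphaLISA signal (pKAP1/total KAP1 bead pair) in ATM-null F2112 fibroblasts; compound series up to 76.7 uM final, 37C incubation, lysates read on AlphaScreen protocol.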
Potency is the fitted concentration of half-maximal effect.

| Compound | Potency |
| --- | --- |
| Cc1ccnc(NC(=O)c2ccccc2NC(=O)c2ccccc2)c1 | inactive |
| CC(Oc1ccccc1)C(=O)Nc1cccc(NC(=O)c2ccco2)c1 (centres undefined) | inactive |
| CCCc1nn(C)c(C(=O)Nc2ccc(C(C)(C)C)cc2)c1Cl | inactive |
| O=C(c1ccc(F)cc1)c1ccc(N2CCCCC2)cc1 | inactive |
| O=C(OCCc1cc2ccccc2c(=O)o1)c1cccc(Br)c1 | inactive |
| CN(C)C(=O)c1nc2ccc(Cl)cn2c1CNCc1cccc(OC(F)(F)F)c1 | inactive |
| CC(C)c1ccc(-c2cc(C(=O)N3CCOCC3)c3cc(Br)ccc3n2)cc1 | inactive |
| c1ccc(CSc2nnc(-c3ccco3)n2Cc2ccco2)cc1 | inactive |
| COc1ccccc1N1CCN(C(=O)c2cc(=O)c3c(C)cc(C)cc3o2)CC1 | inactive |
| COc1ccc(N(CCC#N)C(=O)/C(C#N)=C\c2cccs2)cc1 | inactive |
| CCC12CN(C(=O)c3ccc([N+](=O)[O-])cc3)CC(CC)(CN(C(=O)c3ccc([N+](=O)[O-])cc3)C1)C2=O | 0.207 µM (active) |
| CN(C)C(=O)CN(C)S(=O)(=O)c1ccc(Cl)cc1 | inactive |
| CN(CCc1ccccn1)C(=O)c1cc(COc2ccc(F)cc2F)on1 | inactive |
| Cc1cc(C)n2nc(C(=O)OCCOc3ccc(F)cc3)nc2n1 | 58.2 µM (active) |
| O=C(c1nn2c(C(F)(F)F)cc(-c3ccc(F)cc3)nc2c1Cl)N1CCOCC1 | inactive |
| COc1ccc(C(=O)/C=C/C(=O)N(CC(=O)NC2CCCCC2)Cc2ccccc2)c(O)c1 | inactive |
| COc1cc(CCC(C)NCc2ccccc2)ccc1O (centres undefined) | inactive |

| Compound | Potency |
| --- | --- |
| COc1ccc(N(C)S(=O)(=O)c2cccc(C(=O)OCC(=O)NCc3ccccc3OC)c2)cc1 | inactive |
| CC1(C)CC2(CCO1)OC(=O)CC2C(=O)Nc1c(Cl)cccc1Cl (centres undefined) | inactive |
| CCNC(=S)N(CCc1c(C)[nH]c2ccccc12)Cc1cccnc1 | inactive |
| N#Cc1c2c(c(-n3cnc4ccccc43)n3c1nc1ccccc13)CCC2 | inactive |
| Cc1ccc(C(=O)c2c(C)oc3c2C(=O)C(=O)c2ccccc2-3)cc1 | inactive |
| Cc1cccc(NC(=O)/C(C#N)=C/c2ccc(F)cc2)n1 | 1.84 µM (active) |
| COc1ccc(-c2csc(-c3ccc(O)cc3)n2)cc1 | inactive |
| CCOC(=O)C1=C(C)N(c2ccc(OC)cc2)C(=O)/C1=C\c1ccc(O)c(OCC)c1 | inactive |
| CCOC(=O)c1c(CSc2ccsc2)n(C)c2cc(Br)c(O)c(CN(C)C)c12 | 26 µM (active) |
| O=C(CSc1ccccn1)N/N=C/C=C/c1ccccc1 | inactive |
| COc1ccc(C(CNC(=O)C(Cc2ccccc2)NC(N)=O)N(C)C)cc1 (centres undefined) | inactive |
| COc1ccccc1C(=O)NC(=O)Nc1cccc(Cl)c1 | inactive |
| CC1CC(C)CN(S(=O)(=O)c2ccc(C(=O)NCCCn3ccnc3)cc2)C1 (centres undefined) | inactive |
| C=CCOC(=O)C1=C[C@H](c2coc3ccccc3c2=O)C[C@H](OCc2ccc(CO)cc2)O1 | inactive |
| O=C(c1ccc(F)cc1)N1CCC(c2ccccc2)C1 (centres undefined) | inactive |
| CCOC(=O)CN(C(=O)CSc1nnc(COc2ccc(OC)cc2)n1CC)c1ccccc1 | inactive |
| O=C(N/N=C/c1cccc2ccccc12)c1cccnc1 | inactive |
